Bioassay records (PubChem BioAssay)
Only some compounds are listed: those with a hit (about 7.8% of all), similar ones and a draw of the others.
PostGolgi ctrl – growth of the yeast control strain, post-Golgi counter-screen; efflux-deficient yeast background strain, growth absorbance A615, 16 h; inhibition, % at 10 µM; actives 5% (n = 98,000)
PostGolgi yeast – growth inhibition of a yeast mutant, post-Golgi transport screen | inhibition, % at 10 µM | AID 739 | actives 0.9% (n = 98,000) | post-Golgi transport phenotypic cell assay;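 further: yeast cells grown in 1536-well plates; yeast grown about 18 h at 30C before absorbance read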
Cav32 inh – blocks human Cav3.2 T-type calcium channel; AID 449739; Cav3.2-expressing cells, Fluo-4 calcium fluorescence FDSS; active compounds read low; B-score at 10 µM; actives 4% (n = 100,000);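 active means single-dose well whose peak fluorescence ratio is a statistical outlier from its plate by either plate-standardised score or position-corrected B-score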
sEH inhibitor – inhibitors of human soluble epoxide hydrolase; actives 0.34% (n = 91,000); inhibition, % at 2 µM; P34913; recombinant human sEH enzymatic activity assay; in the data active means inhibition above about 80%
Target sequence (P34913 whole entry, looked up): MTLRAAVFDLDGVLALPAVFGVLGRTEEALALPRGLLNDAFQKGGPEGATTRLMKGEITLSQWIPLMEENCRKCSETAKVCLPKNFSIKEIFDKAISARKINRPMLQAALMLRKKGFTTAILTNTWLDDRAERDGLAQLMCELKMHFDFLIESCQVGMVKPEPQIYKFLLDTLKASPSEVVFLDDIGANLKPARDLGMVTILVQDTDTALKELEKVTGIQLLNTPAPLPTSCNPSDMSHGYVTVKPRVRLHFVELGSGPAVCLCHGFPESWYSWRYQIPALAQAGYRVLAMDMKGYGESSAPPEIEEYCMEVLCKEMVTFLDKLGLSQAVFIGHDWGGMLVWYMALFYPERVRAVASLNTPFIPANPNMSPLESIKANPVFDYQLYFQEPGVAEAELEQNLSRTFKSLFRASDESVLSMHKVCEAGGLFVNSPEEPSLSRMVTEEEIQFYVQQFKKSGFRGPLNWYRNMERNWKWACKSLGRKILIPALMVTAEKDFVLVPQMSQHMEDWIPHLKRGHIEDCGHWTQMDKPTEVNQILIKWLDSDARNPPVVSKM
sEH activator – activators of human soluble epoxide hydrolase; actives 0.04% (n = 91,000); activation, % at 2 µM; P34913; AID 717; purified human sEH enzymatic activity, activator screen; in the data active means activation above about 37%
Large screens that a line does not name were inactive. Unless noted, no stated cut-off is given here; in the data, active means inhibition above about 30%; inactive means the rest.

Cc1nc(SC2CC(=O)N(c3cc(Cl)cc(Cl)c3)C2=O)nc2c1CCCC2 (centres undefined)	PostGolgi ctrl 59
O=C(NCc1ccco1)C1CC(c2ccc(C(F)(F)F)cc2)=NO1 (centres undefined)	none (no result: PostGolgi ctrl, PostGolgi yeast, sEH inhibitor, sEH activator)
Brc1ccccc1OCCOCCOc1cccc2cccnc12	Cav32 inh -4.7
CCN(CC)c1ccc2cc(-c3nnc(-c4ccccc4)o3)c(=O)oc2c1	Cav32 inh -10.9 (no result: PostGolgi ctrl, PostGolgi yeast)
Cc1ccc(S(=O)(=O)/N=C(\N)Nc2nc(C)c3cc(C)c(C)cc3n2)cc1	PostGolgi ctrl 40
COc1cccc(-c2nc(CS(=O)CC(=O)NCc3ccc4c(c3)OCO4)c(C)o2)c1 (centres undefined)	Cav32 inh -5 (no result: sEH inhibitor, sEH activator)
CC(=O)O[C@H]1CC(C)(C)C(=C=C/C(C)=C/C=C/C(C)=C/C=C/C=C(C)/C=C/C=C(\C)C(=O)C[C@@]23O[C@]2(C)C[C@@H](O)CC3(C)C)[C@](C)(O)C1	none (no result: PostGolgi ctrl, PostGolgi yeast, sEH inhibitor, sEH activator)
C=C(C)C1Cc2c(C)nn(-c3cccc4ccccc34)c2C1 (centres undefined)	PostGolgi ctrl 40
Cc1ccc(/C=N/n2c(-c3cccs3)n[nH]c2=S)cc1	PostGolgi ctrl 33.3
O=C(Nc1ccccc1C(F)(F)F)N1CCN(c2ccc3nnc(-c4ccc(F)cc4)n3n2)CC1	none (no result: sEH inhibitor, sEH activator)
CCOc1ccc2nc(N/C(N)=N/C(=S)Nc3cccc(C)c3)nc(C)c2c1	Cav32 inh -5.5
O=c1c(O)c(-c2cccs2)oc2ccc(Cl)cc12	Cav32 inh -4.8
Cc1ccc(CNC(=O)CS(=O)Cc2nc(-c3ccccc3C)oc2C)cc1 (centres undefined)	Cav32 inh -4.5
O=C(N/N=C/c1ccc2cccc(OCc3ccccc3)c2n1)c1ccc(Br)cc1	Cav32 inh -4
O=C(c1ccc(Cl)cc1)N1CCCC(c2ccccc2)=N1	PostGolgi ctrl 36.0
CCOC(=O)C1=C(N)OC2=C(C(=O)CC(C)(C)C2)C1c1ccco1 (centres undefined)	none
Cc1ccc(-n2nc3c(c2NC(=O)c2ccc(S(=O)(=O)N4CCOCC4)cc2)CSC3)c(C)c1	none
C=CCNC(=S)NNC(=O)CCC(O)CCCCC (centres undefined)	none
O=c1c(Oc2ccccc2)coc2cc(O)cc(O)c12	none (no result: PostGolgi ctrl, PostGolgi yeast, sEH inhibitor, sEH activator)
COc1ccc2[nH]c(=O)c(CN(Cc3ccco3)C(=O)c3ccccc3)cc2c1	none
COc1cc2c3c(c1)C1(C(=O)N3C(C)(C)C=C2C)C(C#N)=C(N)Oc2cc(O)ccc21 (centres undefined)	none
Cc1c(C)[n+](=O)c(-c2ccco2)c(C)n1[O-]	PostGolgi ctrl 30.9
CCOC(=O)c1c(C)oc2c1c1c(c3ccccc32)OCN(Cc2cccnc2)C1	PostGolgi ctrl 35 (no result: Cav32 inh)
CCCCCC(=O)N/N=C(\C)c1ccc(Cl)cc1	none
CCOC(=O)c1c(C)oc2c1c(C=NCc1ccccn1)c(O)c1ccccc12	none (no result: Cav32 inh, sEH inhibitor, sEH activator)
CCOC(=O)c1c(CN2CCOCC2)n(-c2ccccc2)c2cc(Br)c(OC)cc12	PostGolgi ctrl 54
Cc1sc2nc(CN(C(=O)NC3CCCCC3)C3CCCCC3)[nH]c(=O)c2c1C	none (no result: PostGolgi ctrl, PostGolgi yeast)
CN1CC(c2ccccc2Cl)C2(COc3ccccc3C2=O)C12C(=O)Nc1ccccc12 (centres undefined)	PostGolgi ctrl 46.1
CCOC(=O)Cc1csc(SCc2nc3sc4c(c3c(=O)[nH]2)CCC4)n1	none
CCn1c(SCC(=O)N2CCN(c3ccc(Cl)cc3)CC2)nc2ccccc2c1=O	PostGolgi ctrl 55
CCOC(=O)c1ccccc1NC1c2ccccc2C(=O)N1c1cc(C)ccn1 (centres undefined)	PostGolgi ctrl 54.7
O=c1[nH]c(N2CCCCC2)nc2c1CCCC2	none (no result: Cav32 inh)
O=C(CCN1C(=O)C2C3C=CC(C3)C2C1=O)NC1CCCc2ccccc21 (centres undefined)	none
CCn1nc(CC(=O)Nc2ccc(-n3cnnn3)c(OC)c2)c2ccccc2c1=O	none
CCO[C@H]1OC(C(=O)NCc2nc3ccccc3[nH]2)=C[C@@H](c2ccc3c(c2)OCO3)[C@@H]1CCCO	none (no result: PostGolgi ctrl, PostGolgi yeast, sEH inhibitor, sEH activator)
CCN(C(=O)CSc1nc2ccccc2n1CCc1ccccc1)C1CCS(=O)(=O)C1 (centres undefined)	none
Cc1nn(Cc2ccc(C(=O)Nc3ccccc3C(F)(F)F)o2)c(C)c1Br	PostGolgi ctrl 34
CC(=O)Nc1nnc(SCC(=O)NC(C)(C)C)s1	PostGolgi ctrl 32
CN(Cc1ccccc1)c1nc2c(c(=O)n(C)c(=O)n2C)n1CCCc1ccccc1	PostGolgi ctrl 43, Cav32 inh -6.3
Cc1ccc(S(=O)(=O)N/N=C2/CC(c3ccccc3)Oc3ccccc32)cc1[N+](=O)[O-] (centres undefined)	PostGolgi ctrl 36
O=C(NCc1ccncc1)c1nnc(Cc2c(F)cccc2Cl)o1	PostGolgi ctrl 31
CN(c1cccc(NC(=O)COc2ccc(Cl)cc2Cl)c1)S(C)(=O)=O	none (no result: PostGolgi ctrl, PostGolgi yeast)
COc1cccc(CN2C(=O)C3(C(C#N)=C(N)OC4=C3C(=O)CCC4)c3ccccc32)c1 (centres undefined)	PostGolgi yeast 34
COCCCNC(=O)c1ccc(Cn2c(=O)c3ccccc3n(Cc3ccccc3C#N)c2=O)cc1	none
Cc1ccc(/C(=N\O)c2oc3c(C)c4oc(=O)cc(C)c4cc3c2C)cc1	none (no result: PostGolgi ctrl, PostGolgi yeast, Cav32 inh)
CC(=O)c1ccc(-c2ccccc2[C@H]2[C@H]3C=CC[C@@H](C)[C@@H]3C(=O)N2Cc2ccccc2)cc1	none (no result: PostGolgi ctrl, PostGolgi yeast, sEH inhibitor, sEH activator)
CCC(C)n1c(SCC(=O)Nc2cc(C)on2)nc2ccccc2c1=O (centres undefined)	none (no result: sEH inhibitor, sEH activator)
O=C(N/N=C/c1cc2ccccc2nc1Cl)/C(=C/c1cccs1)NC(=O)c1ccccc1	Cav32 inh -5.9
CCOC(=O)CNC(=O)CSc1nc2nc(C)c(Br)cc2[nH]1	none
Cc1cc(C)c2cc(CN(CCN3CCCC3)C(=O)Nc3ccc(F)cc3)c(=O)[nH]c2c1	none (no result: sEH inhibitor, sEH activator)
Cn1nnc2cc(C(=O)NC(C)(C)C)ccc21	PostGolgi ctrl 37
O=C(CSc1nc2ccccc2[nH]1)N1CCN(c2ccc(F)cc2)CC1	none
CN(Cc1ccccc1)c1nc2c(c(=O)[nH]c(=O)n2C)n1CCOc1ccccc1	Cav32 inh -4.8
O=C(CCc1ccccc1)NNC(=S)NC(=O)c1ccc(Cl)cc1	Cav32 inh -3.7
COC(=O)c1cc(Br)ccc1OC(=O)c1cccnc1	none
O=C(CSc1nnc2scc(-c3ccccc3)n12)Nc1ccc2c(c1)OCCO2	PostGolgi ctrl 37
O=c1c(-c2nnc(SCc3ccc(Cl)c(Cl)c3)o2)cccn1Cc1ccccc1	PostGolgi ctrl 54.0
COC(=O)C(NC(C)=O)(Nc1nc2c(C)cc(C)cc2s1)C(F)(F)F (centres undefined)	Cav32 inh -4.3
c1ccc(-c2cc3n(c2)CCc2ccccc2-3)cc1	none (no result: PostGolgi ctrl, PostGolgi yeast)
Cc1cccc2c1NC(=O)C2(c1ccc(O)cc1)c1ccc(O)cc1	Cav32 inh -5.1
COc1cccc(NC(=O)C(OC(=O)/C=C/c2ccc3c(c2)OCO3)c2ccccc2)c1 (centres undefined)	Cav32 inh -5.1
CC(=O)N1N=C(c2cccc(Cl)c2)OC1c1ccc(C(C)C)cc1 (centres undefined)	PostGolgi ctrl 35
Cc1cc(C2(c3ccc(O)c(C)c3)C(=O)Nc3ccccc32)ccc1O	none (no result: Cav32 inh)
O=c1c2ccccc2n(Cc2ccc(Cl)cc2)c(=O)n1Cc1ccco1	PostGolgi ctrl 75 (no result: Cav32 inh, sEH inhibitor, sEH activator)
